Structures are written as SMILES.

The Kd is a measure of binding affinity in units of concentration.
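Also: kd values determined as follow-up on hits from a single-replicate KINOMEscan panel screen.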

The test system of the first assay is MARK2.
`Cl.Cn1ccc(-c2cccc(Nc3ccnc4cc(-c5nccs5)ccc34)c2)n1` [GW525701]: the Kd is more than 10000 nM.

In the case of `O=c1cc(N2CCOCC2)nc2n(Cc3cccc(Cl)c3)ccn12` [GSK2296823], the Kd was more than 10000 nM.

Compound `CCn1c(-c2ccncc2)nc2cnccc21` [SB-735216] gave a Kd of more than 10000 nM.

A further assay relates to T1, MEK5.
T1 construct: gene MAP2K5
In the case of `O=C(Nc1n[nH]c2nc(-c3ccco3)c(Br)cc12)c1ccc(CN2CCCC2)cc1.O=C(O)[C@H](O)[C@@H](O)C(=O)O` [SB-742352], binding was characterised by a dissociation constant (Kd) of 550 nM.

For the compound `Cl.c1ccc(Cn2ncc3cc(Nc4ncnc5ccccc45)ccc32)cc1` [GW273749], binding was characterised by a dissociation constant (Kd) of 90 nM.

For `Cl.Cn1ccc(-c2cccc(Nc3ccnc4cc(-c5nccs5)ccc34)c2)n1` [GW525701], the Kd is 960 nM.

Regarding `CCc1nc(-c2cccc(N(C)S(=O)(=O)c3ccccc3)c2)c(-c2ccnc(Nc3ccc(N4CCN(C(C)=O)CC4)nc3)n2)s1` [GSK1645895], the Kd worked out at 7 nM.

Turning to `CC(=O)Nc1n[nH]c2ncc(-c3ccccc3)cc12` [SB-548492], the Kd is 290 nM. Compared with the last compound, the Kd is about 41-fold higher.

The compound `CS(=O)(=O)CCNCc1ccc(-c2ccc3ncnc(Nc4ccc(OCc5ccccc5)c(Cl)c4)c3c2)o1.Cl` [GW574783] gave a Kd of 1000 nM. Compared with the last compound, the Kd is about 3.4-fold higher.

The compound `OCCOCCn1ccc2ncnc(Nc3ccc(Oc4cccc(Cl)c4)c(Cl)c3)c21` displayed a Kd of 200 nM. Compared with the last compound, the Kd is about 5-fold lower.

`COc1cc2c(Nc3cccc(NC(=O)c4ccccc4)c3)ncnc2cc1OCCCN1CCOCC1` [GSK223810] registered a Kd of 940 nM.

`COc1cc2ncnc(Nc3ccc(OCc4ccccc4Br)c(Cl)c3)c2cc1OC.Cl` [GI261590] displayed a dissociation constant (Kd) of 98 nM.

Regarding `Cl.c1ccc(Cn2ccc3cc(Nc4ncnc5ccccc45)ccc32)cc1` [GW275568], the Kd was 770 nM.

The record behind these values is publication PMC5540273 (PLoS ONE, 2017).
